Here are results for 40 molecules from PubChem BioAssay (NCI).

This is part of a sample that, as a whole, favours compounds with a hit. Of some 83,000 tested, about 20% had one in any assay.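 Step 1: grow cells in 96-well plates. Step 2: add test compound at a single concentration. Step 3: incubate 48 h. Step 4: record percent growth.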 Unmarked numbers belong to inactive results. The source made the active and inactive calls.

This assay has as its system HOP-62 NSCLC. As to the kind of experiment: NCI-60 one-dose screen, 48 h (100 = growth as untreated, 0 = no growth, -100 = all killed). The conditions noted are these: 10 µM unless noted. The protocol: Growth inhibition of the HOP-62 human Non-Small Cell Lung tumor cell line is measured as a screen for anti-cancer activity. Cells are grown in 96 well plates and exposed to the test compound for 48 hours. Compounds are tested at a single concentration, which is 10^-5 M for most compounds. The reported endpoint is percent growth (GI% or GIPRCNT), where numbers from 0 - 100% represent growth inhibition, and numbers from -100% - 0 represent cell death. For example, a value of 40 represents 60% growth inhibition. A value of 0 means no net growth occurred over the course of the experiment. A value of -40 indicates 40% of cells at the beginning of the experiment died by the end of the experiment. A value of -100 means all cells are dead at the end of the experiment.
NCI-60 Human Tumor Cell Lines Screen was performed using the standard one-dose NCI protocol, which is described in more detail at https://dtp.cancer.gov/discovery_development/nci-60/default.htm.
Compounds with GIPRCNT values below 10 were considered active. Activity score was based on GIPRCNT using the following formula: […]
Score is 0 for GIPRCNT values of 100 or above, 50 for GIPRCNT values of 0, and 100 for GIPRCNT values of -100.
Take `COc1ccc(-c2c(N)n[nH]c2-c2cc3c(c(OC)c2OC)OCO3)cc1`: the growth was 101%. Regarding `O=C(O)Cc1cccc(=O)c(O)c1C(=O)O`, the growth is 103%.

For `N#Cc1c(-c2ccccc2)nc(SCC(=O)N2CCN(c3ccccc3)CC2)[nH]c1=O`, the growth is 87.7%. As for `COc1ccc(-n2c(-c3ccccc3)c(-c3ccccc3)c3c(SCC(=O)N/N=C/c4ccc(Cl)cc4)ncnc32)cc1`, the growth is 85.5%. On to `O=C(NS(=O)(=O)c1ccc2ccccc2c1)n1cc(-c2ccncc2)c(-c2ccc(Cl)c(O)c2)n1`, for which the growth was 92.1%. Turning to `C=C1C(=O)O[C@H]2[C@H]1CC/C(Cn1cc(CNC(=O)c3cc4ccccc4[nH]3)nn1)=C\CC[C@@]1(C)O[C@@H]21`, the growth was 101%. Take `CC(C)(C)Nc1c(-c2cccs2)nc2ncccn12`: the growth is 104%. As for `Cc1ccc(-c2nc(C#N)c(S(=O)(=O)n3nc(-c4ccccc4)cc3N)o2)cc1`, the growth was 87.6%. With `C=C1CCC2C3(C)COC(c4ccccc4)OC3CCC2(C)C1/C=C/C1=CCOC1=O` (stereo not given) the figure was 113%; with `CCn1c2ccccc2c2cc(NC(=O)Nc3ccc([N+](=O)[O-])cc3C)ccc21`, 49.4%; with `C=C1CCC[C@]2(C)CCC[C@H](C)[C@@H](OC(C)=O)[C@@H]3OC(=O)C(=C)[C@@H]3C[C@H]1O2`, 99.9%.

Consider `N=C(N)c1ccc(-c2cc(Cl)cc(Cl)c2)cn1`, for which the growth is 91.6%.

Take `C/C(=C\c1ccc(OCC(=O)O)c(Cl)c1Cl)[N+](=O)[O-]`: the growth was 100%. Take `Brc1ccc(-c2[nH]ncc2-c2c[nH]c3ccccc23)cc1`: the growth is 111%. The value for `C=CCn1c2ccccc2c2c3c(c4c5ccccc5n(CC=C)c4c21)C(=O)N(O)C3=O` was -1.11% (active).

For the molecule `CCN(CC)CCOc1ccc(Cl)c(C)c1`, the growth is 104%. As for `O=C(Nc1cccc(-n2cc(-c3ccncc3)c(-c3ccc(Cl)c(O)c3)n2)c1)Nc1ccc(Cl)c(Cl)c1`, the growth was 34.4%. The value for `COc1ccc(C(=O)N2NC(=O)/C(=C/c3ccc(Br)cc3)N=C2c2ccccc2)cc1` was 46.6%. Turning to `Cc1[nH]c2ccc(F)cc2c1CCNC(=O)C1CCN(C(=O)c2ccccc2)CC1`, the growth is 84.6% [25 µM]. On to `C=C(C)[C@@H]1C[C@@H]2Cc3cc(F)ccc3N1O2`, for which the growth is 94.4%. The value for `Cc1ccc(S(=O)(=O)c2nc(-c3ccccc3)oc2S(C)(=O)=O)cc1` was 80.7%; that for `COC(OC)c1ccccc1` was 99.3%. Take `O=C(/C=C\c1cccc([N+](=O)[O-])c1)/C=C/c1cccc([N+](=O)[O-])c1`: the growth was 97.2%. Consider `CN(C)CCCN(c1nc(C(Cl)(Cl)Cl)ns1)c1nc(C(Cl)(Cl)Cl)ns1`, for which the growth is 48.4%. Turning to `Nc1ncnc2c1c(-c1ccc(Oc3ccccc3)cc1)nn2C[C@@H]1SSC[C@@H]1O`, the growth was 48.8%. Take `C=C(C)[C@@H]1CC[C@]2(C(=O)N3CCNCC3)CC[C@]3(C)[C@H](CC[C@@H]4[C@@]5(C)C/C(=C/c6ccncc6)C(=O)C(C)(C)[C@@H]5CC[C@]43C)[C@@H]12`: the growth is 107%. Turning to `Cn1ncc2c(Sc3ccc(Cl)cc3)ncnc21`, the growth is 111%.

On to `COC(=O)c1nc(-c2ccccc2)oc1S(=O)(=O)N1CCN(c2cccc(Cl)c2)CC1`, for which the growth is 83%.

With `COc1ccc(Nc2[nH]n3c(=O)cc(-c4ccccc4)nc3c2C(=O)Nc2ccc(C)cc2)c(OC)c1`, the growth is 80.3%. The value for `CCCOC(=O)n1cccc1` was 94.3%. In the case of `O=c1[nH]c(-c2ccccc2)nc(CN2CCCCC2)c1O`, the growth is 112%. For `Fc1ccc(-c2nc(-c3nc4ncccc4[nH]3)cc3c2[nH]c2ccccc23)cc1F`, the growth was 78.6%. With `COc1cc(C2CC(c3ccc4c(c3)OCO4)=NN2C=O)cc(OC)c1OC` (stereo not given) the figure was 36.7%; with `CCN1CCN(c2nc(NNC(=O)c3ccccc3)nc(N3CCN(C(c4ccccc4)c4ccccc4)CC3)n2)CC1`, 79.7%. For `CCOC(=O)c1cc(C(=O)c2cc(OC)c(OC)c(OC)c2)n2c1ccc1ccccc12`, the growth is 21.6%. `Cc1cc(N/N=C/c2nc(-c3ccc(Br)cc3)oc2C)c2cc(Br)ccc2n1`: the growth is 105%.

In the case of `COc1cccc(CC(C)=C(c2ccc(OCCN3CCCCC3)cc2)c2ccc(OCCN3CCCCC3)cc2)c1`, the growth is 31.1%. Consider `COc1cc(/C(C#N)=C/c2ccc3c(c2OC)OCO3)cc2c1OCO2`, for which the growth is 31.2%. The value for `CN1CCN(Cc2ccc(NC(=O)c3cncc(C#Cc4cnc(N)c5ccncc45)c3)cc2C(F)(F)F)CC1` was 9.44% (active); that for `Cn1ccc(=O)c(S(N)(=O)=O)c1` was 92.4%.
